Compounds with a hit are over-represented: about 4.2% of the library has one in this group of screens.
FBA Mtb inh = inhibits M. tuberculosis FBA enzyme | P9WQA3 | purified M. tuberculosis FBA, fluorescence read-out | inhibition, % at 1 µM | 360,000 tested, 2.3% active | AID 588726;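 also: 0% = vehicle and 100% = reference inhibitor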
RecA splice inh = inhibitors of M. tuberculosis RecA intein splicing. cell-free RecA intein splicing, fluorescence. inhibition, % (no concentration beside the values). 290,000 tested, 0.75% active; in the data active = inhibition above about 30%;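 also: 0% = vehicle wells and 100% = reference inhibitor control wells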
CCHF vOTU inh = blocks the CCHF virus ovarian tumor domain protease; CCHFV vOTU protease, Pep-AMC fluorescence; inhibition, % at 11.5 µM; 370,000 tested, 0.55% active; AID 651958; in the data active = inhibition above about 30%; also: 0% = vehicle wells with enzyme and 100% = no enzyme wells
GDH-TPI counter-1 = inhibits GDH-TPI coupling enzymes, artifact for Mtb FBA screen. GDH-TPI coupled enzyme counterscreen, NADH absorbance. inhibition, % at 4.8 µM. 360,000 tested, 1.2% active. AID 588335; in the data active = inhibition above about 30%;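 also: 0% = DMSO wells and 100% = wells lacking the enzyme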
Mtb FBA confirm = Mtb FBA inhibition, confirmed | shares compounds with FBA Mtb inh | purified M. tuberculosis FBA, fluorescence read-out | inhibition, % at 1 µM | 5,600 tested, 78% active;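 also: 0% = vehicle wells and 100% = reference inhibitor wells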
GDH-TPI counter-2 = counter-screen for M. tuberculosis FBA inhibitors: GDH-TPI coupled enzyme inhibition; shares compounds with FBA Mtb inh; 5,600 tested, 81% active; inhibition, % at 1 µM; GDH-TPI coupled enzyme counterscreen, fluorescence; in the data active = inhibition above about 10%
GDH-TPI DR = GDH-TPI dose response counter-screen for Mtb FBA; 170 tested, 79% active; AID 652145; IC50, µM; GDH-TPI coupled enzyme assay, fluorescence, artifact counterscreen; shares compounds with FBA Mtb inh; call rule not given here
The depositor's hits bear a star; i = inactive; x = no result shown; + = active, no number. Rule as the data show it, unless noted: active = inhibition above about 27%; inactive = the rest.

SMILES | FBA Mtb inh | RecA splice inh | CCHF vOTU inh | GDH-TPI counter-1 | Mtb FBA confirm | GDH-TPI counter-2 | others
COC(=O)c1cc(-c2ccc(OC)cc2F)nc2nc(SC)[nH]c(=O)c12 | 27* | 1 | -12 | 17 | + | +
Cc1cc(C)nc(SCc2nc3ncccn3c2Br)n1 | 66* | 6 | -56 | 10 | 31* | 10 | GDH-TPI DR=2.7*
Cc1nc(C(F)(F)F)ccc1C(=O)Nc1ccccc1N1CCOCC1 | -2 | 0 | 0 | 4 | x | x
O=C(COc1ccc2ccc(=O)oc2c1)Nc1ccc(N2CCCCC2)cc1 | 41* | x | -35 | 3 | + | 152*
Cc1ccc(C(=O)N(CC(=O)NC2CCCC2)c2ccccc2C)s1 | 3 | 3 | 18 | -2 | x | x
COc1cccc(-c2nnc(-c3ccco3)o2)c1 | 62* | 1 | 13 | 7 | + | +
COc1ccc(S(=O)(=O)Nc2c(C(=O)O)[nH]c3ccc(OC)cc23)cc1 | 27* | -3 | 4 | 3 | + | +
CCN(CC(=O)Nc1ccc(NC(C)=O)cc1)C(=O)CC1OC(=O)c2ccccc21 (stereo not given) | 2 | 0 | -3 | -5 | x | x
c1csc(-c2cn3ccc4ccccc4c3n2)c1 | 47* | -2 | -26 | 5 | -4 | -2
CCCc1cc(=O)oc2cc(C)cc(OCC(=O)NC(Cc3ccc(Cl)cc3)C(=O)O)c12 (stereo not given) | 70* | -3 | -20 | 5 | 3 | 0
COc1ccc(-c2c(C(F)(F)F)[nH]n3c(=O)cc(-c4ccccc4)nc23)cc1 | 39* | -11 | -5 | 0 | 88* | 84*
NS(=O)(=O)c1ccc(CCNC(=O)CSc2cccs2)cc1 | 97* | -1 | 8 | 1 | 87* | 56*
O=C(ONC(=O)C1C2C=CC(C2)C1C(=O)NOC(=O)c1ccccc1)c1ccccc1 (stereo not given) | 3 | x | -11 | -5 | x | x
C[C@H](O)[C@@H]1CN2CCc3c([nH]c4ccccc34)[C@@H]2C[C@@H]1N(C)C(=O)Nc1cc(Cl)cc(Cl)c1 | 1 | x | 6 | 10 | x | x
c1ccc(-c2nnnc3ccccc23)cc1 | -1 | 9 | 3 | -7 | x | x
COc1cc(OCc2ccc(C)cc2)ccc1CNC[C@H]1O[C@@H](n2cnc(C(N)=O)n2)[C@H](O)[C@@H]1O | 1 | x | 11 | -5 | x | x
O=C(NCC1COc2ccccc2O1)c1cccc(S(=O)(=O)N2CCN(c3ccccc3)CC2)c1 (stereo not given) | -4 | x | 3 | -1 | x | x
COc1ccc2c(c1)c(=O)oc1cc(O)ccc12 | 13 | -1 | -11 | -1 | x | x
CC1=CC(c2ccc(Cl)cc2)n2nc(NC(=O)CCCC(=O)O)nc2N1 (stereo not given) | 75* | -16 | -162 | 2 | 59* | 45*
COc1cccc(/C=C/c2nc(S(=O)(=O)c3ccccc3)c(N3CCC(C(N)=O)CC3)o2)c1 | 38* | x | -12 | 31* | 22 | 8 | GDH-TPI DR=1.3*
CCOc1cc2c(C#N)c(N3CCNCC3)nc(N)c2c(N)n1 | 40* | 4 | -50 | 10 | 151* | 125*
CCC1CC2(C)NC(=O)c3c(sc4c3CC(C)(C)OC4)N2C1=O (stereo not given) | 39* | 4 | -10 | 10 | 175* | 112*
Oc1[nH]c2ccccc2c1C1=NCCCC1 | 0 | -4 | 13 | 27 | x | x
Cc1cc(C)c(C(O)c2ncc(-c3cccc4ccccc34)[nH]2)c(C)c1 (stereo not given) | 57* | x | 1 | 14 | 89* | 69*
N#Cc1ccc(/C=C\c2nccc3c2[nH]c2ccccc23)cc1 | 54* | -24 | 2 | 8 | 54* | 45*
COC(=O)Cc1nnn2c1[C@H](C)[C@H](c1cccc(OC)c1OC)OCC2 | x | x | -9 | x | x | x
Clc1c(CSc2nc3ccccc3o2)nc2ccccn12 | 0 | -2 | 0 | 8 | x | x
O=c1c2ccccc2nc2c3ccccc3c(NCCO)nn12 | 33* | -4 | -55 | 8 | + | +
O=C(NCCc1ccccc1)OCc1cn(Cc2cccc(F)c2F)nn1 | x | x | -2 | x | x | x
COc1ccc2c(c1)CN1CN(Cc3ccccc3)S(=O)(=O)CC21 (stereo not given) | x | x | -9 | x | x | x

Screening results (PubChem BioAssay)
